KLF5 inh = suppresses KLF5 promoter-driven expression. 0.23% of 290,000 active. inhibition, % at 5 µM. DLD-1 KLF5 promoter-luciferase reporter, luminescence;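 active means inhibition above a per-plate limit of that plate's mean compound inhibition plus 3 SD, cut at about 60% in these data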;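 further: 0% = DMSO wells and 100% = LY294002 at 200 µM; higher means less KLF5 promoter-driven luciferase light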
APP transl inh = APP translation inhibition; inhibition, % at 2 µM; SH-SY5Y APP 5'UTR-luciferase reporter, luminescence; 0.82% of 190,000 active; AID 1285;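 active means inhibition above a set limit, derived from the sample mean plus 3 SD, cut at about 45% in these data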
BaF3 tox = counter-screen for JAK2V617F inhibitors: parental Ba/F3 viability inhibitors; CellTiter-Glo ATP luminescence; inhibition, % at 5.6 µM; 1.1% of 220,000 active; AID 1486;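 active means inhibition above a per-campaign cutoff, the mean inhibition of all tested compounds plus 3 SD, cut at about 27% in these data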;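 further: 0% = DMSO wells and 100% = JAK Inhibitor I control wells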
IEC-6 cytotox = IEC-6 cytotoxicity, counter-screen for KLF5 inhibitors | luminescence viability | inhibition, % at 5 µM | 0.78% of 290,000 active; in the data active means inhibition above about 22%;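 further: 0% = plate median of test compound wells and 100% = cytotoxic reference compound wells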
Ba/F3 V617F tox = reduce viability of Ba/F3 cells dependent on JAK2V617F; inhibition, % at 5.6 µM; Ba/F3 EpoR-JAK2V617F viability, ATP luminescence; 1.1% of 220,000 active;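 active means inhibition above the campaign mean plus 3 SD over all tested compounds, cut at about 24% in these data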;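 further: cytokine-independent growth of Ba/F3 cells driven by EpoR plus mutant JAK2; 0% = DMSO-treated cells and 100% = JAK inhibitor I control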
* = called active by the depositor; / = no result shown. In the library only some 1.8% were active in any assay of this set; here they are far more common.

SMILES	KLF5 inh	APP transl inh	BaF3 tox	IEC-6 cytotox	Ba/F3 V617F tox
CC(C)c1ccc(-c2nnn(CCC(=O)O)n2)cc1	33	82*	4	-1	6
CC(C)Cn1c(N)c(C(=O)COC(=O)C2CC(=O)N(Cc3ccccc3Cl)C2)c(=O)n(C)c1=O (stereo unspecified)	12	-8	-1	3	-4
CC1=CC(C)C2(COC(c3ccc[n+](C)c3)OC2)C(C)C1 (stereo unspecified)	-17	-2	72*	3	65*
O=C(c1ccc(CS(=O)c2ccccc2Cl)o1)N1CCOCC1 (stereo unspecified)	-3	/	/	-4	/
CCOc1ccc(NC(=O)CN(C)Cc2cc(=O)n3c(-c4ccccc4)csc3n2)cc1OCC	-19	-5	3	-2	0
CCc1c(C)c(C#N)c2nc3ccccc3n2c1Cl	-4	95*	-3	-6	-6
CC(C)CNS(=O)(=O)c1ccc(CCC(=O)NCc2ccncc2)cc1	-3	-24	90*	2	1
CCOc1ccc(S(=O)(=O)N2CCN(S(=O)(=O)c3ccc(OCC)cc3)C(C)C2)cc1 (stereo unspecified)	-6	52*	1	-5	-3
Nc1ccc2nc(SCc3cccc(F)c3)sc2c1	-188	-53	1	-7	-3
C/C(=N\NC(=O)CSc1nc(C)cc(C)n1)c1cccc([N+](=O)[O-])c1	-38	-4	5	6	4
CCC1S/C(=C(\C#N)C(=O)NCc2ccco2)N(c2ccc(Br)cc2)C1=O (stereo unspecified)	-18	/	5	2	-1
O=C(O)c1ccc2cccnc2c1O	-24	/	-1	-10	-1
COc1ccccc1NC(=O)Cn1nnc(C(=O)Nc2ccccc2)c1N	-22	8	94*	-2	1
Cc1ccc2nc(NNC(=O)c3ccc(S(=O)(=O)N4CCc5ccccc5C4)cc3)sc2c1	42	58*	7	-6	0
O=C(COC(=O)CN1C(=O)c2ccccc2C1=O)Nc1ccc(S(=O)(=O)N2CCCC2)cc1	-19	50*	2	1	-2
COc1cc(/C=C/c2nnc3c4ccccc4ncn23)cc(OC)c1OC	22	-2	43*	21	28*
Cc1cccc(NC(=O)CSc2cc(C)c(C#N)c3nc4ccccc4n23)c1	-19	/	-7	-9	-1
CNC(=O)N(C1=NCCCCC1)c1ccc(Br)cc1	-6	45*	4	-10	-2
CCCCCc1ccc(OCCCC[n+]2ccc(C)cc2)c(CCCCC)c1	13	-15	103*	19	102*
O=C(Nc1ccnn1C1CCN(C(=O)c2cccc(Cl)c2)CC1)C1CC1	-37	/	/	-2	/
COc1ccc(CN2CCN(C3CCC3)CC2CCO)c(C)c1C (stereo unspecified)	-12	/	/	-4	/
COc1ccc(OC)c(C2(O)CSC(=Nc3cccnc3)N2Cc2ccco2)c1 (stereo unspecified)	-6	6	11	6	6
CCOc1ccc(NC(=S)Nc2ccc(OC(F)(F)F)cc2)cc1	7	/	51*	-1	63*
CCCCCn1c2c(c(=N)c3ccccc31)CCC2	38	/	69*	16	89*
CN1CCN(S(=O)(=O)c2ccc(NC(=O)Cc3ccc([N+](=O)[O-])cc3)cc2)CC1	-2	/	/	5	/
SMILES	KLF5 inh	APP transl inh	BaF3 tox	IEC-6 cytotox	Ba/F3 V617F tox
CC(C(=O)c1ccc(-c2ccccc2)cc1)[n+]1ccccc1 (stereo unspecified)	-6	2	64*	-1	47*
O=C1CCN(Cc2nc(-c3ccc(Cl)cc3)no2)CCN1	5	9	4	2	2
O=C(/C=C/c1cccs1)Nc1ccc(Br)cn1	23	92*	71*	81*	74*
COCCCNC(=O)C(C)N1c2cccc3cccc(c23)S1(=O)=O (stereo unspecified)	-37	/	/	-2	/
CC(=O)/C(=N\Nc1ccccc1)Sc1cccc2cccnc12	-8	12	6	14	1
CCC(=O)NC(c1cccs1)c1cc(Cl)c2cccnc2c1O (stereo unspecified)	7	61*	4	14	4
Cc1cc(Sc2nnc(/N=C/N(C)C)s2)c2ccccc2n1	-7	/	73*	11	90*
Fc1ccc(N2CCN(Cc3cn[nH]c3-c3ccccc3)CC2)cc1	4	/	-1	8	2
Cn1c(=O)cc(OCC(=O)NC2CCCCC2)c2ccccc21	-11	4	6	8	2
CC(=O)Nc1cccc(C(=O)N/N=C/c2ccc(C)o2)c1	4	-7	7	6	5
COc1ccc(-c2n(CC(=O)OC3CC(C)CCC3C(C)C)c3ccccc3[n+]2C)cc1 (stereo unspecified)	52	14	89*	21	100*

High-throughput results from PubChem.
